# Measured values taken from PubChem BioAssay (NCATS).
# Inconclusive results are not listed. Calls of active or inactive are those of the source. Calls come from the whole dose curve; as a rule, active = well fitted cell-killing curve with a large enough effect; inconclusive = small, poorly fitted or top-dose-only effect; inactive = flat fitted curve, though single readings scatter.
# Test: qHTS of pediatric cancer cell lines to identify multiple opportunities for drug repurposing: Primary screen for Rh18 cells (AID 1347102); note: nearly all actives have a fitted effect of over 65% in size
# Conditions: Rh18 rhabdomyosarcoma viability, CellTiter-Glo luminescence, 48 h; series mostly up to 46 µM; activity change, negative = cytotoxic: at the top concentration
# Source text: Drug repurposing or repositioning has been offered as a strategy for drug development in oncology programs. This approach has special potential for childhood cancers and other rare or orphan diseases, where the expected return on new drug development has been a disincentive to pharmaceuticals.
# In this project we exploit the poly-pharmacology of drugs to discover new indications via phenotypic screening of a panel of 19 well-characterized cell lines derived from solid tumors seen in children and adolescents. The goal is to identify approved drugs with previously unrecognized anticancer properties that has the potential to reveal new mechanisms and biological processes involved in carcinogenesis or drug resistance. We employed a titration-based paradigm (quantitative high-throughput screening or qHTS), where all compounds were tested at multiple concentrations for their effect on cell viability. Concentration-response curves (CRCs) were derived directly from the primary screen, and both potency and efficacy values were used to identify compounds with robust bioactivity profiles. We screened the NIH Chemical Genomics Center (NCGC) Pharmaceutical Collection (NPC) and Mechanism Interrogation Plate (MIPE) small molecule collections of approved and investigational compounds against these cell lines; and measured metabolically active cells after 48 hours of compound treatment as a proxy for cell viability.
# Assay Submitter: Nathalia J. Martinez, National Center for Advancing Translational Sciences, National Institutes of Health, Rockville, MD, USA; email: natalia.martinez@nih.gov
# [1] Shen, M et al. Quantitative high-throughput phenotypic screening of pediatric cancer cell lines identifies multiple opportunities for drug repurposing. Oncotarget 2017 Dec 19;9(4):4758-4772. PMID 29435139.
# The cells were obtained from University of North Carolina (UNC), Pediatric Preclinical Testing Program (PPT), and Coriell Institute (CI).
# qHTS cell viability assay:
# Cells were assayed in growth media at a density of 500-1,000 cells/well. Five microliters of cells were dispensed into 1,536-well, white, solid-bottom, TC-treated plates (Greiner Bio One) using a multidrop dispenser and incubated at 37 degrees C, 5% CO2, under a humidified atmosphere for 5 hours. Twenty-three nanoliters of compounds and controls (neutral control DMSO or positive control bortezomib at final concentration of 2.3 µM) were subsequently transferred by Kalypsys pintool. For primary screens, the MIPE collection was tested at 11-point dilutions (final concentrations range from 0.78 nM to 46 µM) and the NPC collection at 8-point dilutions (final concentrations range from 0.59 nM to 46 µM). Compounds tested in follow-up screens were assayed at 11-point dilutions. Cells were incubated for 48 hours, followed by addition of 3 µL of CellTiter-Glo (Promega). After a 15 min incubation at room temperature, samples were analyzed for luminescence intensity using a ViewLux High-throughput CCD imager equipped with clear filters.
# % is set by controls: 0 for no effect and ±100 for the full control effect; potency is the fitted concentration of half-maximal effect.
SMILES,"activity change, negative = cytotoxic",Potency
COc1ccc(C(=O)c2ccccc2O)c(O)c1,-8.82% (inactive),–
CCOc1ccccc1OCCN[C@H](C)Cc1ccc(OC)c(S(N)(=O)=O)c1,-3.69% (inactive),–
Cc1ccc(-c2ncc(Cl)cc2-c2ccc(S(C)(=O)=O)cc2)cn1,10.5% (inactive),–
C/C=C/C=N/NC(=O)c1ccncc1,5.47% (inactive),–
CN1CCN(c2cc3c(cc2F)c(=O)c(C(=O)O)cn3-c2ccc(F)cc2)CC1,14.7% (inactive),–
NCc1ccccc1Sc1ccccc1CO,2.8% (inactive),–
Cc1cc2c(OCC(CNC(C)(C)C)OC(=O)c3ccccc3)cccc2[nH]1 (stereo not given),15.9% (inactive),–
Nc1nc(Cl)nc2c1ncn2[C@@H]1O[C@H](CO)[C@@H](O)[C@@H]1F,-7.89% (inactive),–
O=C(O)c1ccc(S(=O)(=O)N(Cl)Cl)cc1,0.749% (inactive),–
N[C@H](C(=O)O)[C@@H](O)c1ccc(O)c(O)c1,1.04% (inactive),–
CCNC(=O)NCc1cccc(Cl)c1,11.2% (inactive),–
CCC1NC(=O)c2cc(S(N)(=O)=O)c(Cl)cc2N1 (stereo not given),6.86% (inactive),–
O=C(O)CCC(=O)Nc1ccc(S(=O)(=O)Nc2nccs2)cc1,-3.83% (inactive),–
CCCCNC(=O)NS(=O)(=O)c1ccc(N)cc1,-4.57% (inactive),–
CC(=O)Nc1ccc(OCC(O)CNC(C)C)cc1 (stereo not given),2.48% (inactive),–
CC(=O)Oc1ccc(C)cc1,10.3% (inactive),–
CCOC(=O)[C@@](C)(N)Cc1ccc(O)c(O)c1,-13.2% (inactive),–
CCN(CC)CCOC(=O)C1(c2ccccc2)CCCC1,3.2% (inactive),–
N#C/C(=C1\SCC(c2ccccc2Cl)S1)n1ccnc1 (stereo not given),-7.89% (inactive),–
C[C@]12CCC(=O)C=C1C=C[C@@H]1[C@@H]2CC[C@@]2(C)[C@H]1CC[C@@]21CCC(=O)O1,-18.6% (inactive),–

SMILES,"activity change, negative = cytotoxic",Potency
CC(=O)Nc1ccc(S(=O)(=O)Nc2ccc([N+](=O)[O-])cc2)cc1,18.6% (inactive),–
Cc1cn([C@H]2C[C@H](F)[C@@H](CO)O2)c(=O)[nH]c1=O,5.31% (inactive),–
Nc1ccc(C(=O)NCC(=O)O)cc1,-0.0827% (inactive),–
CCCCCCCCCCCCCCC[C@H](O)[C@@H](N)CO,5.65% (inactive),–
CC(C)n1c(/C=C/[C@@H](O)C[C@@H](O)CC(=O)O)c(-c2ccc(F)cc2)c2ccccc21,–,7.5 µM (active)
CCCCC(CC)COC(=O)/C=C/c1ccc(OC)cc1 (stereo not given),-0.515% (inactive),–
N=C(N)N1CCc2ccccc2C1,1.68% [at 4.84 µM] (inactive),–
C[C@@H](O)[C@H]1C(=O)N2C(C(=O)O)=C(S[C@@H]3CN[C@H](CNS(N)(=O)=O)C3)[C@H](C)[C@H]12,9.41% (inactive),–
CCNC(=O)/C=C/c1cccc(Br)c1,5.77% (inactive),–
c1ccc(CC2=NCCN2)cc1,11% (inactive),–
Nc1ccc(S(=O)(=O)Nc2cnc3ccccc3n2)cc1,12% (inactive),–
CC(C)(C)NC[C@H](O)COc1cccc2c1CCCC2=O,0.1% (inactive),–
CC(C(=O)O)c1cccc(Oc2ccccc2)c1 (stereo not given),11.1% (inactive),–
C#C[C@]1(O)CC[C@H]2[C@@H]3[C@H](C)CC4=C(CCC(=O)C4)[C@H]3CC[C@@]21C,1.85% (inactive),–
COc1cc([C@H]2Oc3cc([C@H]4Oc5cc(O)cc(O)c5C(=O)[C@@H]4O)ccc3O[C@@H]2CO)ccc1O,-14.7% (inactive),–
OC[C@H]1O[C@@H]2O[C@H]3[C@H](O)[C@@H](O)[C@@H](O[C@H]4[C@H](O)[C@@H](O)[C@@H](O[C@H]5[C@H](O)[C@@H](O)[C@@H](O[C@H]6[C@H](O)[C@@H](O)[C@@H](O[C@H]7[C@H](O)[C@@H](O)[C@@H](O[C@H]8[C@H](O)[C@@H](O)[C@@H](O[C@H]1[C@H](O)[C@H]2O)O[C@@H]8CO)O[C@@H]7CO)O[C@@H]6CO)O[C@@H]5CO)O[C@@H]4CO)O[C@@H]3CO,-6.79% (inactive),–
CCN(CC)CCNC(=O)c1cc(Br)c(N)cc1OC,-2.24% (inactive),–
CN1CCN(c2c(F)cc3c(=O)c(C(=O)O)cn4c3c2SCC4)CC1,10.5% (inactive),–
COc1cc(N)c(Cl)cc1C(=O)NC1CCN(Cc2ccccc2)CC1,-7.62% (inactive),–
OC(C#CCN1CCCC1)(c1ccccc1)c1ccccc1,-0.228% (inactive),–
